The nature of assay [1]: qHTS assay to identify small molecule antagonists of the estrogen related receptor signaling pathway with the pleiotropic PPARgamma coactivator (PGC) from Tox21 10K library - cell viability counter screen (AID 1224840; active = well fitted cell-killing curve with a large enough effect in the repeat runs, not every such curve was filed as active; also: nearly all actives have a fitted effect of over 40% in size; also: potency is read from the fitted curve at half-maximal effect). A digest of the protocol:
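PGC/ERR cells (2,000/well) plated 6 h, then compound-treated for 17.5 h at 37 C. Viability measured by CellTiter-Fluor fluorescence after 30 min at 37 C, multiplexed with the pathway assay.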
(In general: qHTS replaces the single test concentration by a dilution series.)

Assay [2] can be described thus: qHTS assay to identify small molecule antagonists of the estrogen related receptor signaling pathway with the pleiotropic PPARgamma coactivator (PGC) from Tox21 10K library (AID 1224841; call rule not given here; also: actives are mostly falling curves and most rising ones were filed inactive; nearly all actives have a fitted effect of over 50% in size; also: potency is read from the fitted curve at half-maximal effect). A digest of the protocol: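 PGC/ERR cell line, 2,000 cells/well, pre-incubated 6 hours at 37 C, then exposed to compounds for 18 hours at 37 C; luciferase read with One-Glo luminescence after 30 min at room temperature.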

Assay [3] in a line: qHTS assay to identify small molecule agonists of the estrogen related receptor signaling pathway with the pleiotropic PPARgamma coactivator (PGC) from Tox21 10K library (AID 1224842). Also: nearly all actives have a fitted effect of over 15% in size. In a few lines:
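PGC/ERR reporter cell line, 2,000 cells per well, incubated 6 h at 37 C before 23 nL compound in DMSO was added. After 18 h at 37 C, One-Glo luminescence read following 30 min at room temperature.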

In assay [4] the target is Thyrotropin receptor (Homo sapiens) (UniProt P16473). The assay can be described thus: qHTS assay to identify small molecule agonists of the thyroid stimulating hormone receptor (TSHR) signaling pathway (AID 1224843; calls by dose curve; also: nearly all actives have a fitted effect of over 45% in size; also: potency is read from the fitted curve at half-maximal effect). A digest of the protocol: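 Steps: seed 800 TSHR-HEK293 cells per well; add test compound and hold 30 min at ambient temperature; dispense cAMP-d2 then anti-cAMP cryptate; incubate 1 h at ambient; measure fluorescence intensity.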

The nature of assay [5]: qHTS assay to identify small molecule agonists of the hypoxia (HIF-1) signaling pathway - cell viability counter screen (AID 1224844; calls by dose curve; also: nearly all actives have a fitted effect of over 50% in size; also: potency is read from the fitted curve at half-maximal effect). In a few lines:
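HRE-bla ME-180 cells, 2,000/well in 0.5% dialyzed FBS medium, treated 17 h at 37C with compounds. Viability read in the same wells as the bla reporter, by CellTiter-Glo luminescence after 30 min at room temperature.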

A short description of assay [6]: qHTS assay to identify small molecule agonists of H2AX (AID 1224845; active = well fitted activation curve with a large enough effect in the signal ratio in the repeat runs, not every such curve was filed as active; the % refers to the signal ratio; also: potency is read from the fitted curve at half-maximal effect). A digest of the protocol:
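Wild-type CHO-K1 cells, plated overnight, exposed 3hr at 37C to 15 concentrations (0.76% DMSO final). Lysed, then HTRF anti-pH2AX (S139) cryptate and anti-H2AX-d2 antibodies, 24 hr room temperature; 665/620 nm emission read.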

Assay [7] is described as follows: qHTS assay to identify small molecule agonists of H2AX - cell viability counter screen (AID 1224847; calls by dose curve; also: nearly all actives have a fitted effect of over 30% in size; also: potency is read from the fitted curve at half-maximal effect). A digest of the protocol: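 CHO-K1 cells plated overnight at 37C, then exposed 3 h at 37C to compounds at 15 concentrations (0.76% DMSO final). Viability by CellTiter-Glo luminescence after 30 min at room temperature.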
The nature of assay [8]: qHTS assay to identify small molecule antagonists of the estrogen related receptor (ERR) signaling pathway from Tox21 library (AID 1224848). Also: nearly all actives have a fitted effect of over 50% in size. Also: potency is read from the fitted curve at half-maximal effect. A digest of the protocol:
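Luminescent reporter read-out (ONE-Glo) from NTP's ERR cell line after 18 h treatment at 37 C with DMSO-dissolved Tox21 compounds; cells pre-plated 6 h beforehand at 2,000 per well.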

Assay [9] in a line: qHTS assay to identify small molecule agonists of the estrogen related receptor (ERR) signaling pathway from Tox21 library (AID 1224849; calls by dose curve; also: nearly all actives have a fitted effect of over 15% in size). To be noted: ERR reporter cell line, ONE-Glo luciferase, 18 h; at 92.4 µM (top of the series) unless noted. In a few lines:
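ERR reporter cells (NTP line) pre-incubated 6 hours at 37 C, then exposed to compounds for 18 hours at 37 C. ONE-Glo luciferase luminescence was read after 30 minutes at room temperature.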

Assay [10] is described as follows: qHTS RealTime-Glo MT Cell Viability Assay in HepG2 cells - 24 hour (AID 1224867). Also: nearly all actives have a fitted effect of over 50% in size. Also: potency is read from the fitted curve at half-maximal effect. In a few lines: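 HepG2 cells (600/well) were dispensed with RealTime-Glo reagents, incubated 5 h at 37 °C, then treated with compounds in DMSO for up to 40 h. Nonlytic NanoLuc luminescence reflecting viable cells was read at each stated time point.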
Assay [11] can be described thus: qHTS RealTime-Glo MT Cell Viability Assay in HEK293 cells - 32 hour (AID 1224868). Also: nearly all actives have a fitted effect of over 50% in size. Also: potency is read from the fitted curve at half-maximal effect. In a few lines: (§1)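 HEK293 cells seeded with NanoLuc/prosubstrate reagent, rested 5 h at 37 C, then dosed and kept at 37 C up to 40 h. Nonlytic real-time luminescence from viable cells read at 0, 8, 16, 24, 32 and 40 h.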
A short description of assay [12]: A CellTox Green Cytotoxicity Assay to monitor cytotoxicity in HEK293 cells - 0 hour (AID 1224869). Also: nearly all actives have a fitted effect of over 50% in size. A digest of the protocol:
(§2)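 HEK293 cells, 600/well, were preincubated 5 hours and then exposed to compounds at 37 C for up to 40 hours. A cell-impermeant cyanine dye staining dead-cell DNA was read by fluorescence at 0, 8, 16, 24, 32 and 40 h time points.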

Assay [13] is described as follows: qHTS RealTime-Glo MT Cell Viability Assay in HepG2 cells - 40 hour (AID 1224870). Also: nearly all actives have a fitted effect of over 50% in size. Also: potency is read from the fitted curve at half-maximal effect. In a few lines:
(§3)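 HepG2 cells (600/well) mixed with RealTime-Glo MT reagent, settled 5 h at 37 C/5% CO2 before compound addition. Nonlytic NanoLuc luminescence from viable-cell prosubstrate reduction read repeatedly during 40 h treatment at 37 C.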

A short description of assay [14]: qHTS RealTime-Glo MT Cell Viability Assay in HEK293 cells - 16 hour (AID 1224872). Also: nearly all actives have a fitted effect of over 50% in size. Also: potency is read from the fitted curve at half-maximal effect. In a few lines:
as §1

The nature of assay [15]: qHTS RealTime-Glo MT Cell Viability Assay in HepG2 cells - 8 hour (AID 1224873). Also: nearly all actives have a fitted effect of over 55% in size. A digest of the protocol:
as §3

Assay [16] can be described thus: qHTS RealTime-Glo MT Cell Viability Assay in HEK293 cells - 40 hour (AID 1224874). Also: nearly all actives have a fitted effect of over 50% in size. Also: potency is read from the fitted curve at half-maximal effect. To be noted: RealTime-Glo luminescence; max response: active compounds read low. A digest of the protocol:
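600 cells/well were plated with the nonlytic NanoLuc/prosubstrate reagent, pre-incubated 5 h, then given 23 nL of compound in DMSO. Incubation at 37 C for 40 h, with luminescence from viable-cell-reduced substrate read repeatedly from 0 h.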

A short description of assay [17]: A CellTox Green Cytotoxicity Assay to monitor cytotoxicity in HEK293 cells - 24 hour (AID 1224875). Also: nearly all actives have a fitted effect of over 45% in size. Also: potency is read from the fitted curve at half-maximal effect. In a few lines:
as §2

The nature of assay [18]: A CellTox Green Cytotoxicity Assay to monitor cytotoxicity in HepG2 cells - 16 hour (AID 1224876). Also: nearly all actives have a fitted effect of over 45% in size. Also: potency is read from the fitted curve at half-maximal effect. A digest of the protocol: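 HepG2 cells, 600/well, preincubated 5 h with CellTox Green dye, then exposed to Tox21 compounds in DMSO at 37 C for up to 40 h. Dead-cell DNA fluorescence read at the indicated time point.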
The nature of assay [19]: qHTS assay to identify small molecule agonists of the hypoxia (HIF-1) signaling pathway (AID 1224846; active = well fitted activation curve with a large enough effect in the signal ratio in the repeat runs, not every such curve was filed as active; the % refers to the signal ratio). In a few lines: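 HRE-bla ME-180 beta-lactamase reporter cells in medium with 0.5% dialyzed FBS, pre-incubated 5 h then exposed to compounds 17 h at 37C, 5% CO2; reporter induction read with CCF4-AM FRET substrate.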
Assay [20] is described as follows: A CellTox Green Cytotoxicity Assay to monitor cytotoxicity in HEK293 cells - 40 hour (AID 1224871). Also: nearly all actives have a fitted effect of over 45% in size. Also: potency is read from the fitted curve at half-maximal effect. In a few lines:
as §2

A number with no mark means an inactive call. Inconclusive results are not listed. Calls of active or inactive are those of the source. Unless noted, calls follow the shape of the dose curve; as a rule, active = well fitted curve in the direction sought with a large enough effect in the repeat runs; inconclusive = weak or mixed curves; inactive = no such curve, though single readings can be large; an effect the other way counts as inactive or inconclusive.
% is scaled to controls: 0 for no effect and ±100 for the full control effect.

Sequence of Thyrotropin receptor (Homo sapiens) (P16473 whole entry, looked up): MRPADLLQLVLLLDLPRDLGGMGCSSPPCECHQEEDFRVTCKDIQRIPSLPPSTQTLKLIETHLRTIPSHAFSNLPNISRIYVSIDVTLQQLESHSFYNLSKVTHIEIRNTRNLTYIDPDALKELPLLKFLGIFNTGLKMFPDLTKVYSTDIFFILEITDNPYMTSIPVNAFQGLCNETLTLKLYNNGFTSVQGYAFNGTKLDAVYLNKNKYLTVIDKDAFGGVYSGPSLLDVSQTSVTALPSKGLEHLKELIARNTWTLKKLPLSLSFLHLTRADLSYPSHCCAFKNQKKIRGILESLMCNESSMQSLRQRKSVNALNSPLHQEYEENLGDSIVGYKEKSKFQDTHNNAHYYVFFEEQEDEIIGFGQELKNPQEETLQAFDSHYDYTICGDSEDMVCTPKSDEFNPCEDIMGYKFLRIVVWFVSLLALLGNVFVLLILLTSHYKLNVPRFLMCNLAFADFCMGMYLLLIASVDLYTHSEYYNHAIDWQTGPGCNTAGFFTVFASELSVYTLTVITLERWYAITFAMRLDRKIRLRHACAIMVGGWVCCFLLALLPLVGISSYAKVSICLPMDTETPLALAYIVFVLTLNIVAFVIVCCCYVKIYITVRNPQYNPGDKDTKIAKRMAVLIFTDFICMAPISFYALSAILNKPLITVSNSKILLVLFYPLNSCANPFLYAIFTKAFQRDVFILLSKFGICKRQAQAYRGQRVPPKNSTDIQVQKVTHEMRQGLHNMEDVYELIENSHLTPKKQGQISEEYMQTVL

Regarding `Cc1ccc2n[nH]nc2c1`, the Potency result in [1], in assay [2], in assay [3], in assay [4], in [5] and in assay [6] was “inactive” each time. Also, the Potency entry in [7], in assay [8], in assay [10], in [11], in assay [12] and in [13] was “inactive” each time. In addition, the Potency result in assay [14], in assay [15], in assay [17] and in [18] was “inactive” each time. Further, in assay [9], the activity change, positive = activation is 4.26%. Besides, the max response in assay [16] was -0.793%.
`CC(C)(C)C1=CC(=O)C(C(C)(C)C)=CC1=O`: the Potency result in assay [1], in assay [2], in [3], in [19], in [7] and in [8] was “inactive” each time. In addition, the Potency result in assay [10], in assay [12], in assay [15], in assay [17] and in [18] was “inactive” in each case. In addition, the Potency in assay [4] is 9.44 µM (active).
Take `C=C1C(CCl)(CCl)C2(Cl)C(Cl)C(Cl)C1(Cl)C2(Cl)Cl` (stereo unspecified): the Potency in assay [1] was 53.8 µM (active); in assay [2], 60.4 µM (active); in assay [4], 17 µM (active); in assay [5], 24.3 µM (active); in assay [6] it was 99.6 µM (active); in assay [7], 99.6 µM (active). Also, the Potency was 60.4 µM (active) in assay [8], 48.4 µM (active) in assay [20], 48.4 µM (active) in assay [14] and 54.3 µM (active) in assay [17]. Besides, the Potency entry in assay [3], in [12], in assay [13] and in [18] was “inactive” in each case. Also, in assay [9], the activity change, positive = activation is -73.9%.
Turning to `CCCCCc1ccc(O)cc1`, the Potency result in [1], in assay [2], in assay [3], in assay [4], in [8] and in assay [10] was “inactive” in each case. Moreover, the Potency entry in assay [12] and in assay [13] was “inactive” in each case. The Potency was 89.8 µM (active) in assay [7], 34.7 µM (active) in assay [20], 38.9 µM (active) in assay [17] and 49 µM (active) in [18].
For the compound `N#Cc1nc(Cl)c(Cl)c(Cl)c1Cl`, the Potency in assay [1] is 15.4 µM (active); in assay [2], 12.2 µM (active); in assay [4], 34.4 µM (active); in assay [5], 34.7 µM (active); in [8], 9.69 µM (active); in assay [10] it was 24.5 µM (active). For the same compound, the Potency in [11] was 2.19 µM (active); in assay [13], 17.4 µM (active); in assay [20], 1.55 µM (active); in assay [14], 2.45 µM (active); in [16] it was 2.19 µM (active); in assay [18], 49 µM (active). Also, the Potency entry in [3] and in [12] was “inactive” in each case. Also, in assay [9], the activity change, positive = activation was -76.2%.
As for `CC1(C)[C@H]2CC[C@]1(C)C(=O)C2`, the Potency result in [1], in [2], in assay [3], in [4], in [5] and in assay [6] was “inactive” throughout. In addition, the Potency result in assay [19], in assay [7], in [8], in assay [10], in assay [11] and in [12] was “inactive” each time. In addition, the Potency entry in assay [13], in assay [20], in assay [14], in assay [17] and in [18] was “inactive” throughout. In addition, in assay [9], the activity change, positive = activation is 6.28%. Also, the max response in assay [16] was 16%.
Take `Nc1cc([N+](=O)[O-])ccc1Cl`: the Potency result in assay [1], in assay [2], in assay [3], in [4], in assay [5] and in [6] was “inactive” throughout. In addition, the Potency entry in [19], in [7], in [8], in [10], in assay [11] and in assay [12] was “inactive” in each case. Moreover, the Potency result in assay [13], in assay [20], in assay [14], in [15], in assay [17] and in assay [18] was “inactive” in each case. The activity change, positive = activation in assay [9] is 1.59%. Besides, the max response in assay [16] was 0.705%.
